The text below walks through data of PubChem BioAssay (EPA / NIEHS).

Read-out in experiment [1]: Urokinase-type plasminogen activator receptor (uPAR), PLAUR (gene 5329)
Kind of experiment: BSK_4H_uPAR: BioMAP Diversity Plus: 4H Assay for Urokinase-type plasminogen activator receptor (uPAR) Biomarker Activity (AID 2283030). The following applies: primary human endothelial cells (HUVEC); actives raise or lower the signal. A digest of the protocol:
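Human umbilical vein endothelial cells in the 4H system, 24 h after chemical dosing. Cell-surface uPAR measured by ELISA, fitted in both directions versus DMSO; cytotoxicity checked by SRB total protein in parallel cultures.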

Read-out in experiment [2]: Vascular endothelial growth factor receptor 2 (Homo sapiens) (UniProt P35968)
Kind of experiment: BSK_4H_VEGFRII: BioMAP Diversity Plus: 4H Assay for Vascular endothelial growth factor receptor 2 (VEGFR2) Biomarker Activity (AID 2283031). The following applies: primary human endothelial cells (HUVEC); actives raise or lower the signal. In outline:
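Primary human umbilical vein endothelial cells (4H system), 24 h exposure; cell-surface VEGFR2 measured by ELISA. Bidirectional fitting versus DMSO; cytotoxicity checked in parallel by SRB total-protein staining.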

Read-out in experiment [3]: Human Leukocyte Antigen - DR isotype (HLADR), HLA-DRA (gene 3122)
Kind of experiment: BSK_BE3C_HLADR: BioMAP Diversity Plus: BE3C Assay for Human Leukocyte Antigen - DR isotype (HLADR) Biomarker Activity (AID 2283032). Conditions: primary human bronchial epithelial cells; actives raise or lower the signal. In outline: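 ELISA read-out of HLA-DR on human lung bronchial epithelial primary cells, measured 24 h post-dosing. Both increases and decreases were scored relative to DMSO vehicle.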

Read-out in experiment [4]: Vascular cell adhesion molecule 1 (VCAM1), VCAM1 (gene 7412)
Kind of experiment: BSK_4H_VCAM1: BioMAP Diversity Plus: 4H Assay for Vascular cell adhesion molecule 1 (VCAM1) Biomarker Activity (AID 2283033).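 As to outcome: cell-surface VCAM-1 protein measured by ELISA.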 The following applies: primary human endothelial cells (HUVEC); actives raise or lower the signal. In outline: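 ELISA read-out of VCAM-1 on human umbilical vein endothelium 24 hours after chemical dosing; gain or loss of signal was fitted relative to DMSO, with sulforhodamine B staining of parallel cultures flagging overt cytotoxicity.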

Read-out in experiment [5]: Interferon-gamma inducible Protein 10 (IP10), CXCL10 (gene 3627)
Kind of experiment: BSK_BE3C_IP10: BioMAP Diversity Plus: BE3C Assay for Interferon-gamma inducible Protein 10 (IP10) Biomarker Activity (AID 2283034). Conditions: primary human bronchial epithelial cells; actives raise or lower the signal. In outline:
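Chemical is dosed onto human lung bronchial epithelial primary cells, cultures are incubated 24 h, and IP-10 is then quantified by ELISA. Gain or loss of signal is fitted in both directions relative to DMSO.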

Read-out in experiment [6]: Monokine induced gamma interferon (MIG), CXCL9 (gene 4283)
Kind of experiment: BSK_BE3C_MIG: BioMAP Diversity Plus: BE3C Assay for Monokine induced gamma interferon (MIG) Biomarker Activity (AID 2283035).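 As to outcome: MIG protein measured by ELISA in BE3C cultures after 24 h of dosing.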 Conditions: primary human bronchial epithelial cells; actives raise or lower the signal. A digest of the protocol:
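ELISA read-out of MIG in human lung bronchial epithelial primary cultures, 24 h post-dosing. Bidirectional curve fit vs DMSO baseline.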

Read-out in experiment [7]: Transforming growth factor beta 1 (TGFb1), TGFB1 (gene 7040)
Kind of experiment: BSK_BE3C_TGFb1: BioMAP Diversity Plus: BE3C Assay for Transforming growth factor beta 1 (TGFb1) Biomarker Activity (AID 2283036;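 also: TGF-b1 protein level measured by ELISA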). Conditions: primary human bronchial epithelial cells; actives raise or lower the signal. In outline: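 Primary human lung bronchial epithelial cells; compound exposure 24 h; TGF-b1 by ELISA; bidirectional fit, DMSO baseline. Parallel SRB total-protein staining for cytotoxicity.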

Read-out in experiment [8]: Plasminogen activator inhibitor-1 (PAI1), SERPINE1 (gene 5054)
Kind of experiment: BSK_BE3C_PAI1: BioMAP Diversity Plus: BE3C Assay for Plasminogen activator inhibitor-1 (PAI1) Biomarker Activity (AID 2283037). The following applies: primary human bronchial epithelial cells; actives raise or lower the signal. A digest of the protocol:
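Primary human lung bronchial epithelial cells; chemical dosing; 24 h; PAI-1 measured by ELISA; bidirectional fit referenced to DMSO as negative control.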

Read-out in experiment [9]: urokinase plasminogen activator (uPA), PLAU (gene 5328)
Kind of experiment: BSK_BE3C_uPA: BioMAP Diversity Plus: BE3C Assay for urokinase plasminogen activator (uPA) Biomarker Activity (AID 2283038).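 As to outcome: uPA protein level quantified by ELISA in cell cultures; uPA read one day after compound addition.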 Conditions: primary human bronchial epithelial cells; actives raise or lower the signal. In outline:
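Primary human bronchial epithelial cells, uPA measured by ELISA 24 h after dosing. Bidirectional change relative to DMSO; cytotoxicity checked in parallel cultures by sulforhodamine B total-protein staining.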

Read-out in experiment [10]: Urokinase-type plasminogen activator receptor (uPAR), PLAUR (gene 5329)
Kind of experiment: BSK_BE3C_uPAR: BioMAP Diversity Plus: BE3C Assay for Urokinase-type plasminogen activator receptor (uPAR) Biomarker Activity (AID 2283039).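 As to outcome: cells exposed to compound for one day before measurement.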 Conditions: primary human bronchial epithelial cells; actives raise or lower the signal. A digest of the protocol:
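Human bronchial epithelial primary cells; chemical exposure 24 h; uPAR by ELISA; bidirectional fit vs DMSO control.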

Structures are written as SMILES. Values joined by “and” are separate entries in the source; they are usually repeats but may differ in a detail not shown here. Equal values may be shown once. More than one record can exist for a structure, and the calls need not agree. Active and inactive are the calls of the source. The calls were made as follows: active = hit-call score of the fitted dose curve at least 0.9, where 1 is the maximum; inactive = score below 0.9.

For the compound `CO[Si](OC)(c1ccccc1)c1ccccc1`, the outcome in [1], in experiment [2], in experiment [3], in [4], in experiment [6] and in [7] was inactive. In addition, the result in [8], in [9] and in experiment [10] was inactive. The AC50 in experiment [5] is 26.6 µM (active).
For the compound `OCC(F)(F)C(F)(F)C(F)(F)F`, the outcome in experiment [1], in [2], in [3], in [4], in experiment [5] and in experiment [6] was inactive. Further, the outcome in experiment [8], in experiment [9] and in experiment [10] was inactive.
With `CCCCC(CC)COP(=O)(O)OCC(CC)CCCC` (centres undefined), the result in [1], in [2], in experiment [4], in [9] and in [10] was inactive. For the same compound, the AC50 was 29.3 µM (active) and 31.6 µM (active) in [3]; 32 µM (active) and 31.2 µM (active) in [5]; 32.8 µM (active) and 29.5 µM (active) in experiment [6]; 16.2 µM (active) and 20 µM (active) in experiment [8]; 5.24 µM (active) in experiment [10].
Regarding `O=C(O)C(F)(F)C(F)(F)C(F)(F)C(F)(F)C(F)(F)C(F)(F)C(F)(F)C(F)(F)C(F)(F)C(F)F`, the outcome in [1] and in experiment [2] was inactive. Also, the AC50 in experiment [3] was 10.5 µM (active); in experiment [4], 47.8 µM (active) and 55.4 µM (active); in experiment [5], 8.14 µM (active) and 8.37 µM (active); in [6], 15 µM (active) and 14.9 µM (active); in [8] it was 14 µM (active) and 12.1 µM (active); in experiment [9], 16.5 µM (active) and 10.6 µM (active). The AC50 in [10] is 15.7 µM (active) and 16.7 µM (active).
As to `O=S(=O)(O)C(F)(F)C(F)(F)C(F)(F)C(F)(F)C(F)(F)C(F)(F)C(F)(F)F`, the outcome in experiment [1], in [2], in experiment [3], in [4], in experiment [5] and in [6] was inactive. The result in experiment [8], in experiment [9] and in experiment [10] was inactive.
`OCC(F)(F)C(F)(F)C(F)(F)C(F)F`: the result in experiment [1], in experiment [2], in experiment [3], in experiment [4], in experiment [5] and in experiment [6] was inactive. Moreover, the result in [8], in experiment [9] and in [10] was inactive.
Turning to `C=CC(F)(F)C(F)(F)C(F)(F)C(F)(F)C(F)(F)C(F)(F)C(F)(F)C(F)(F)C=C`, the outcome in experiment [1], in experiment [2], in experiment [3], in [4], in experiment [5] and in experiment [6] was inactive. Further, the result in experiment [8], in [9] and in experiment [10] was inactive.
Take `O=S(=O)(OCCOC(F)(F)F)C(F)(F)F`: the result in experiment [1], in experiment [2], in [3], in experiment [4], in experiment [5] and in experiment [6] was inactive. Further, the result in [8], in experiment [9] and in [10] was inactive.
As for `CC(C)(C)C(=O)CC(=O)C(F)(F)C(F)(F)C(F)(F)F`, the outcome in [1], in experiment [2], in [3], in experiment [4], in experiment [5] and in experiment [6] was inactive. The outcome in experiment [8], in experiment [9] and in experiment [10] was inactive.
For `O=C(CC(=O)C(F)(F)C(F)(F)F)C(F)(F)F`, the result in experiment [1], in experiment [2], in [3], in [4], in experiment [5] and in experiment [6] was inactive. For the same compound, the outcome in [8], in [9] and in experiment [10] was inactive.
Turning to `C=CC(F)(F)C(F)(F)C(F)(F)C(F)(F)C(F)(F)C(F)(F)C(F)(F)C(F)(F)F`, the result in experiment [1], in experiment [2], in [3], in [4], in experiment [5] and in [6] was inactive. For the same compound, the outcome in experiment [8], in [9] and in experiment [10] was inactive.
Turning to `O=C(O)C(F)(F)C(F)(F)C(F)F`, the outcome in experiment [1], in [2], in [3], in [4], in experiment [5] and in experiment [6] was inactive. In addition, the result in [8], in experiment [9] and in experiment [10] was inactive.
On to `O=C(O)C(F)(F)C(F)(F)C(F)(F)F`, for which the result in experiment [1], in [2], in [3], in experiment [4], in experiment [5] and in experiment [6] was inactive. Moreover, the outcome in [8], in [9] and in experiment [10] was inactive.
For `O=S(=O)(OCC(F)F)C(F)(F)F`, the outcome in experiment [1], in experiment [2], in experiment [3], in [4], in [5] and in experiment [6] was inactive. Besides, the result in experiment [8], in experiment [9] and in experiment [10] was inactive.
`CCCCCCOC(=O)c1ccccc1O`: the AC50 in [1] was 38.5 µM (active) and 44.3 µM (active); in experiment [4] it was 43.2 µM (active) and 42.5 µM (active). Besides, the result in experiment [2], in [3], in [5], in experiment [6], in [8] and in [9] was inactive. Also, the outcome in experiment [10] was inactive.
Regarding `FC(F)(F)C(F)(F)C(F)(F)C(F)(F)C(F)(F)C(F)(F)C(F)(F)Br`, the outcome in experiment [1], in experiment [2], in experiment [3], in experiment [4], in experiment [5] and in experiment [6] was inactive. In addition, the result in experiment [8], in experiment [9] and in [10] was inactive.
For the compound `O=C(O)C(F)(OC(F)(F)C(F)(OC(F)(F)C(F)(OC(F)(F)C(F)(F)C(F)(F)F)C(F)(F)F)C(F)(F)F)C(F)(F)F` (centres undefined), the outcome in [1], in [2], in [3], in [4], in experiment [5] and in experiment [6] was inactive. Besides, the result in experiment [8], in experiment [9] and in [10] was inactive.
Regarding `COC(=O)CCC(F)(F)C(F)(F)C(F)(F)C(F)(F)F`, the result in experiment [1], in experiment [2], in [3], in experiment [4], in experiment [5] and in experiment [6] was inactive. The outcome in [8], in experiment [9] and in experiment [10] was inactive.

As a reminder, the AC50 is the concentration at which the activity in the assay is half-maximal.
